# Assay results from PubChem BioAssay AID686978 (National Center for Advancing Translational Sciences (NCATS), 2013).
# The whole screen tested about 420,000 compounds, of which about 64,000 (15%) were called active. Another 27% or so got no clear call; they are omitted. Not all results are given here. A call without a number means that no potency is given here. Values without a mark were called inactive. Calls follow the shape of the dose curve; as a rule, active = well fitted inhibition curve with a large enough effect; inconclusive = small, poorly fitted or top-dose-only effect; inactive = flat fitted curve, though single readings scatter.
# Assay: qHTS for Inhibitors of human tyrosyl-DNA phosphodiesterase 1 (TDP1): qHTS in cells in absence of CPT; also: nearly all actives have a fitted effect of over 55% in size
# Conditions: DT40 Tdp1-/- hTDP1 cells, no CPT, ATP luminescence, 48 h; activity change, negative = growth inhibition: at 46.2 µM (top of the series)
# Summary of the method: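 DT40 Tdp1-/-;hTDP1 cells, no CPT (DMSO vehicle only), 400 cells/well; compounds pin-transferred; ≥48 hr, 37 °C; CellTiter-Glo 30 min RT dark, luminescence read.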
# Potency is read from the fitted curve at half-maximal effect.
Compound,Potency,"activity change, negative = growth inhibition"
CC(C)CC(CC(C)C)=NNC(=O)c1ccc(CSc2nncn2C)cc1,inactive,–
NS(=O)(=O)c1ccc2nc(NC(=O)COc3ccccc3)sc2c1,inactive,–
CCOC(=O)N1CCN(C(=O)c2ccc(S(=O)(=O)c3ccc(C)cc3)c(NC(C)=O)c2)CC1,inactive,–
COCCCNC(=O)C1CC(=O)N(CCc2ccccc2)C1 (configuration not stated),inactive,–
CCC/C(O)=C1\C(=O)CC(C)(C)CC1=Nc1ccccc1OC,14.6 µM (active),–
O=C(CCNC(=O)c1ccc([N+](=O)[O-])cc1)Nc1ccccc1N1CCOCC1,inactive,–
COc1ccc(CCNC(=O)C(=O)NCC2OCCN2S(=O)(=O)c2ccc(OC)c(C)c2)cc1 (configuration not stated),18.4 µM (active),–
C=CCOc1c(Br)cc(/C=N\n2nnnc2N)cc1OC,inactive,–
COc1ccc(NC(=O)CN(C)C(=O)c2cccc(S(=O)(=O)N3CCN(c4ccccc4)CC3)c2)cc1,20.6 µM (active),–
Cc1cnc(NC(=O)CSc2c(Cl)cccc2Cl)s1,13 µM (active),–
Cc1nc2ccccn2c(=O)c1NC(=O)c1ccc(Br)o1,inactive,–
O=S(=O)(O)CCN1CCOCC1,inactive,–
Cc1cccn2cc(-c3cccc(S(=O)(=O)N4CCCCC4)c3)nc12,inactive,–
Cc1c(NC(=O)c2coc(=O)c(Br)c2)c(=O)n(-c2ccccc2)n1C,4.11 µM (active),–
C[C@@H]1CN([C@@H](C)CO)C(=O)c2cc(NC(=O)C3CC3)ccc2O[C@H]1CN(C)C,inactive,–
CC(=O)CC(CC(=O)NC1CCCCC1)c1ccccc1 (configuration not stated),inactive,–
CC(NC(=O)CCc1cn(Cc2ccccc2Cl)c2ccccc12)c1ccccc1 (configuration not stated),23.1 µM (active),–
Cc1ccc2c(c1)C(O)(CC(=O)c1cccnc1)C(=O)N2 (configuration not stated),inactive,–
Cc1cc(N/C=C\C(=O)c2ccc(Cl)c(Cl)c2)no1,inactive,–
O=C1NCC(c2ccccc2)(c2ccccc2)C(=O)N1,inactive,–
O=c1cc(CO)oc(C(Nc2cccc([N+](=O)[O-])c2)c2ccccn2)c1O (configuration not stated),inactive,–
C=CCn1c(=NC(=O)c2ccc(S(=O)(=O)N3CCCC3)cc2)sc2cc(NC(C)=O)ccc21,inactive,–
C=CCC(CC=C)(C(N)=O)c1ccccc1,inactive,–
O=C(O)CCC(=O)N(Cc1cccs1)Cc1cccs1,inactive,–
CCCCN(C)CCCNC(=O)c1cc(-c2cccs2)nc2ccccc12,29.1 µM (active),–
O=C(O)CCC(=O)N(Cc1ccccc1)Cc1ccccc1,inactive,–

Compound,Potency,"activity change, negative = growth inhibition"
COc1ccc(C(=O)Nc2cccc(S(C)(=O)=O)c2)cc1,23.1 µM (active),–
CCOc1ccc(N/C=C/C(=O)c2cc(OC)c(OC)c(OC)c2)cc1,6.51 µM (active),–
Cc1ccc(N2C(=O)CC(Nc3cccc4ccccc34)C2=O)cc1 (configuration not stated),inactive,–
CC1=NNC(=O)C1Cc1c(Cl)cccc1Cl (configuration not stated),inactive,–
COc1ccc(CNC(=O)COC(=O)c2sccc2C)cc1OC,inactive,–
Cc1cccc(C)c1N1CCN(S(=O)(=O)N2CCOCC2)CC1,inactive,–
COc1ccc(OCC(=O)N2CCOCC2)cc1,inactive,–
O=C(CSC(=S)N1CCCCC1)c1c(F)cccc1F,8.2 µM (active),–
CC1CCCN(C(=O)Cn2c(=O)oc3cc(S(=O)(=O)N4CCCCC4C)ccc32)C1 (configuration not stated),inactive,–
COC(=O)N1CCC[C@@]2(CCN(C(=O)NC(C)C)C2)C1,inactive,–
COc1ccccc1CC(=O)Nc1ccc([N+](=O)[O-])cc1OC,inactive,–
Cc1cccc(N2C(=O)c3ccc(C(=O)Nc4cccc(C(=O)O)c4)cc3C2=O)c1,inactive,–
Cn1c(=O)n(C)c2cc(S(=O)(=O)Nc3ccc(F)cc3)ccc21,20.6 µM (active),–
CCOc1cccc(NC(=O)c2ccc(F)c(S(=O)(=O)N(CC)c3cccc(C)c3)c2)c1,25.9 µM (active),–
COc1ccc(C(CNC(=O)c2ccc(OCc3cscn3)cc2)N2CCCC2)cc1 (configuration not stated),inactive,–
CC(C)Oc1ccc(CCC(=O)NNC(=S)NCc2ccccc2)cc1,inactive,–
O=C(OCc1nnc(-c2ccccc2)o1)c1cc(=O)[nH]c2ccccc12,inactive,–
COc1cc(/C=C2/C(=O)ON=C2C)ccc1OCc1cccc(F)c1,16.4 µM (active),–
O=S(=O)(c1ccc(F)cc1)n1ccc(-c2cnc(-c3ccccc3)s2)n1,inactive,–
O=C(Nc1cccn(Cc2c(Cl)cccc2Cl)c1=O)c1ccc(Cl)cc1,inactive,–
COc1ccc(C(=O)c2oc3ccccc3c2NC(=O)COc2cccc(C)c2)cc1,inactive,–
Cc1ccc(O)c(NC(=O)c2cc(-c3ccco3)on2)c1,inactive,–
COc1cc(C(=O)N2CCN(C/C=C/c3ccccc3)CC2)cc(OC)c1C,29.1 µM (active),–
O=C(N/N=C/c1ccc2c(c1)OCO2)c1ccc(Cn2cc([N+](=O)[O-])cn2)o1,inactive,–
COc1cc([N+](=O)[O-])cc([N+](=O)[O-])c1NC(=O)N1CCOCC1,inactive,–
CN1CCCCCC1C(=O)NCCN1Cc2ccccc2OC(c2ccsc2)C1 (configuration not stated),inactive,–

Compound,Potency,"activity change, negative = growth inhibition"
Cc1ccc(NC(=O)CSc2nc(CSc3ccc(C)cc3)cc(=O)[nH]2)cc1,inactive,–
CCOc1ccc(OCC)c(NC(=O)C(NS(=O)(=O)c2ccc3c(c2)oc(=O)n3C)C(C)C)c1 (configuration not stated),inactive,–
COC(=O)c1ccc(Nc2ncnc3sccc23)cc1,inactive,–
O=C(N/C(=C\c1ccc([N+](=O)[O-])cc1)C(=O)N1CCCCC1)c1ccco1,inactive,–
CCCCn1c(N)c(N(CCOC)C(=O)c2cccc(S(=O)(=O)N(C)c3ccccc3)c2)c(=O)[nH]c1=O,inactive,–
COc1ccc(S(=O)(=O)NCC2CCCN(C(=O)c3occc3C)C2)cc1 (configuration not stated),inactive,–
Cc1ccc(-c2nnc3c4ccccc4c(C)nn23)cc1NC(=O)c1cccc(Br)c1,inactive,–
Cc1cc([N+](=O)[O-])nn1Cc1ccc(F)cc1,inactive,–
CCOc1ccc(S(=O)(=O)N(CC(=O)NCCSCc2ccc(C)cc2)c2ccccc2)cc1,inactive,–
Cc1nnc(NC2=NCCCCC2)o1,inactive,–
Cc1cc(C)cc(NS(=O)(=O)c2ccc(-c3cc(C)no3)s2)c1,2.59 µM (active),–
CC(=O)Nc1ccc(Oc2ccc3c(c2)C(=O)NC3=O)cc1,inactive,–
CCOc1ccc(S(=O)(=O)Nc2ccncc2)c(C)c1C,inactive,–
NC(=O)C1=C[C@@H](c2ccc3c(c2)OCO3)C[C@@H](OCCCCO)O1,inactive,–
Cc1ccc(O)c(NC(=O)COc2cc(C)ccc2C)c1,inactive,–
CC(C)c1ccc(OCC(O)Cn2cnc3ccccc32)cc1 (configuration not stated),14.6 µM (active),–
Clc1ccc(C2CC(c3cccs3)n3ncnc3N2)cc1Cl (configuration not stated),inactive,–
O=C(OCCO)c1cc(Cl)c(C(=O)OCCO)cc1Cl,inactive,–
CN1CCC(=O)N([C@H](CO)Cc2ccccc2)CC1,inactive,–
CCOC(=O)/C=C/CN(C(=O)OC(C)(C)C)S(=O)(=O)N1CC=CC1,inactive,–
Cc1cc(Br)cn2c(Cc3ccccc3C(F)(F)F)c(-c3ccc(Cl)cc3)nc12,inactive,–
O=C(NC(Cc1ccccc1)C(=O)O)/C(=C\c1ccccc1)NC(=O)c1ccco1 (configuration not stated),inactive,–
CC(C)C(=O)NCc1cc(-c2ccc(Cl)cc2)no1,inactive,–
Cc1c(C)c2ccc(OCC(=O)N3CCC(C(=O)O)CC3)c(C)c2oc1=O,inactive,–
COc1ccccc1-c1nc(SC)n[nH]1,inactive,–
COc1ccc(N=Nc2c(-c3ccc(OC)cc3)[nH]oc2=O)cc1,inactive,–

Compound,Potency,"activity change, negative = growth inhibition"
Cc1ccccc1-n1cc(CNC(=O)C2CCC(=O)N(C3CC3)C2)cn1 (configuration not stated),inactive,–
Cc1nc2ncnn2c(C)c1CCC(=O)N1CCN(C(=O)c2ccco2)CC1,inactive,–
O=C(CSc1cccc[n+]1[O-])c1ccc(Cl)cc1,5.17 µM (active),–
CCC(C)c1ccc(NC(=O)COC(=O)C2CCCC2)cc1 (configuration not stated),inactive,–
CCCCCC(O)c1cccc(OCc2ccc3ccccc3n2)c1 (configuration not stated),–,-7.93% [at 4.12 µM]
NC(=O)c1ccc(NC(=O)COC(=O)c2ccc([N+](=O)[O-])cc2)cc1,inactive,–
Brc1cnc(N2CCCC2)nc1N1CCCCC1,inactive,–
Cc1ccc2nc(Nc3ccccc3)cc(C)c2c1,10.3 µM (active),–
Cc1nc2c(-c3ccccc3)c(C)[nH]n2c(=O)c1Cl,inactive,–
CC(NC(=S)Nc1ccc(OC(F)F)cc1)c1ccc(F)cc1 (configuration not stated),16.4 µM (active),–
COc1ccc(NC(=O)Nc2cccc3cccnc23)cc1,inactive,–
c1csc(-c2nc(-c3ccncc3)no2)c1,inactive,–
CC1=C(/C=C/C(C)=C/C=C/C(C)=C/C=C/C=C(C)/C=C/C=C(C)/C=C/C2=C(C)CCCC2(C)C)C(C)(C)CCC1,inactive,–
CNC(=S)NNC(=O)c1ccc(N(C)C)cc1,inactive,–
CCCCN(CCCC)CCNC(=O)CN1C(=O)COc2ccc(S(=O)(=O)N3CCOCC3)cc21,inactive,–
c1ccc(C(=NNc2nc3ccccc3s2)c2ccccn2)cc1,0.13 µM (active),–
Cc1ccc(Cn2c(=O)n(CCCC(=O)NCc3ccccc3Cl)c(=O)c3ccccc32)cc1,inactive,–
C#Cc1ccc([C@@H]2C=C(C(=O)O)O[C@H](OCCCCO)C2)cc1,inactive,–
Cc1cc([N+](=O)[O-])ccc1NC(=O)C1CCCO1 (configuration not stated),inactive,–
CCCCNC(=O)OC(C)CNC(=O)OC (configuration not stated),inactive,–
CCC(C)c1ccccc1N1CC(C(=O)N2CCN(S(=O)(=O)c3ccc(F)cc3)CC2)CC1=O (configuration not stated),inactive,–
CCN(CC(=O)NCc1ccc(Cl)cc1)C(=O)c1c(C)noc1C,inactive,–
Cc1nc2nc(CSc3nc4ccccc4s3)cc(=O)n2[nH]1,inactive,–
N#Cc1ccccc1S(=O)(=O)N1CCN(Cc2c(O)ccc3ccccc23)CC1,inactive,–
